Rows were chosen to be rich in hits. Some 11% of all compounds tested hit in one or more screens of this group.
NS1 function inh – inhibitors of influenza NS1 protein function; AID 2326; actives 0.4% (n = 270,000); Potency, µM (top dose mostly 46.1 µM), without a hit: at the highest dose activity, positive = more growth; calls by dose curve; note: actives are rising curves; nearly all actives have a fitted effect of over 50% in size
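OD600 was taken as the measure of yeast growth restored by compound in an NS1-expressing S. cerevisiae strain. Cells had been washed out of glucose medium and diluted 1:100 into galactose -URA medium, pH 6.0.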
Vaccinia mCherry – vaccinia inhibition (mCherry reporter); Vaccinia virus mCherry reporter infection, fluorescence; Potency, µM (series often up to 36.5 µM), for the others: top-dose activity change, negative = inhibition, hits mostly inhibitors; actives 0.63% (n = 310,000); calls by dose curve; tested in A549 cells; note: % is set by controls: 0 for no effect and ±100 for the full control effect; nearly all actives have a fitted effect of over 35% in size
Vaccinia Venus – vaccinia inhibition (Venus reporter). Vaccinia virus Venus reporter expression, fluorescence. Potency, µM (series often up to 36.5 µM), for inactives: top-dose activity change, negative = inhibition, most hits filed as inhibitors. actives 0.46% (n = 330,000). AID 720580; calls by dose curve; tested in A549 cells; note: % is set by controls: 0 for no effect and ±100 for the full control effect; nearly all actives have a fitted effect of over 30% in size
HCV inhibitor – inhibitors of hepatitis C virus infection. Huh7.5.1 HCVcc-Cre infection, luciferase reporter, 44 h. Potency, µM (top dose mostly 41.8 µM), inactives show top-dose activity change, negative = inhibition, hits mostly inhibitors. actives 3.4% (n = 340,000); note: % is set by controls: 0 for no effect and ±100 for the full control effect
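Compounds are dispensed onto cells plated 4 h earlier at 1,000 per well, with HCVcc-Cre virus (about 0.5 moi) added next. Following 44 h of culture, luminescent signal is measured for 15 sec after 15 min with substrate at room temperature.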
Pf growth 48h – P. falciparum growth inhibition at 48 hours (one generation). actives 5.9% (n = 310,000). Potency, µM (top dose mostly 28.7 µM), for inactives: top-dose activity change, negative = inhibition, most hits filed as inhibitors. P. falciparum luciferase growth in erythrocytes, 48 h; note: % is set by controls: 0 for no effect and ±100 for the full control effect
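Luciferase-expressing parasites in RBCs, 2% Hct / 0.1% parasitemia final; RPMI 1640 + 0.5% Albumax; 37 C, 5% CO2, one generation; luminescence read-out, lower signal = inhibition.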
Pf growth 96h – inhibits malaria parasite growth, 96 h | P. falciparum luciferase reporter growth, 96 h | Potency, µM (titrated, usually from 28.7 µM), without a hit: at the top dose activity change, negative = inhibition, actives largely listed as inhibitors | actives 6.9% (n = 320,000) | AID 504834; note: % is set by controls: 0 for no effect and ±100 for the full control effect
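Two parasite generations (96 h, 37 C, 5% CO2) of compound exposure in infected erythrocytes (0.05% parasitemia, 2% hematocrit). Luciferase-reporter P. falciparum; decreased luminescence indicates inhibited growth, aimed at apicoplast-acting delayed death.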
Starred values were filed as active, the others as inactive; i = inactive; ? = inconclusive; . = no result given; [ ] = dose if it differs, or a comment. Unless noted, calls come from the whole dose curve; as a rule, active = well fitted inhibition curve with a large enough effect; inconclusive = small, poorly fitted or top-dose-only effect, or another doubt; inactive = no such curve, though single readings can be large or run the other way. Potency is the fitted concentration of half-maximal effect.

SMILES | NS1 function inh | Vaccinia mCherry | Vaccinia Venus | HCV inhibitor | Pf growth 48h | Pf growth 96h
CN(Cc1ccccc1)S(=O)(=O)c1cn(C)cn1 | 5% | -14% | -5% | 19% | 35% | 28%
NC(=O)c1ccccc1OCC(=O)c1ccc(Cl)cc1 | . | -10% | -13% | 22% | 4.1µM* | 0%
Cc1onc(-c2c(F)cccc2Cl)c1C(=O)Nc1sc2c(c1C(N)=O)CCC2 | 8% | . | . | ? | . | ?
CC(=O)N1c2c(cc(Br)cc2S(=O)(=O)N2CCN(c3ccccc3F)CC2)CC1C (stereo unspecified) | 7% | -13% | -15% | ? | ? | 12µM*
O=C(NCc1cccnc1)c1csc2c1CCCC2 | 7% | -3% | -12% | 9% | 13% | 32%
COc1ccc(CC2(CO)CCN(C(C)Cc3ccc(Cl)cc3)CC2)cc1 (stereo unspecified) | 5% | -1% | -22% | ? | 12µM* | 8%
COC(=O)C1=C(c2cc3ccccc3s2)C[C@@H]2CC[C@H]1N2C(=O)NCc1ccc(C(F)(F)F)cc1 | . | -16% | ? | 11µM* | . | .
CCc1ccc(-c2nc(SCC(=O)NCC3CCCO3)c(-c3ccc(C)cc3)[nH]2)cc1 (stereo unspecified) | . | -15% | -20% | . | . | .
O=C(Nc1ccccc1[N+](=O)[O-])C1COc2ccccc2O1 (stereo unspecified) | -8% | -14% | -6% | -2% | 133% | 12µM*
CCN1CCN(c2nc3c(C)cccn3c(=O)c2/C=C(\C#N)S(=O)(=O)c2ccc(C)cc2)CC1 | -2% | -6% | -15% | -2% | 13% | 4.1µM*
CC1Cc2cc(S(=O)(=O)N3CCC(C(N)=O)CC3)ccc2N1C(=O)C1CC1 (stereo unspecified) | -13% | . | . | -8% | 0% | 12µM*
CCCCC(=O)Nc1cccc2c1C(=O)N(c1ccccc1)C2=O | -49% | -11%[1.46 µM] | 3% | 1% | 3% | 0.93µM*
COc1ccc(C=C2Cc3ccccc3C2=O)cc1 | . | 21% | -6% | . | . | .
COc1cc(C(=O)NC(c2ccc(Cl)cc2)c2cc(Cl)c3cccnc3c2O)cc(OC)c1OC (stereo unspecified) | . | 16µM* | ? | . | . | .
COc1ccc(NC(=O)c2ccc(CN3C(=O)CCn4nc(C)cc43)cc2)c(OC)c1 | . | 7% | -1% | . | . | .
c1ccc(-c2cc(-c3ccccc3)[n+](-c3ccccc3)c(-c3ccccc3)c2)cc1 | -5% | -40% | ? | ? | 0.29µM* | 0.37µM*
COC(=O)[C@@]12CCCCN1[C@H](c1ccc(-c3ccc(Cl)c(Cl)c3)c(OC)c1)[C@@H]1C(=O)N(C)C(=O)[C@@H]12 | . | ? | ? | -29% | . | .
Cn1c(Cc2ccccc2)nnc1SCC(=O)Nc1ccccc1N1CCOCC1 | -9% | . | . | 7% | -13% | 16%
CC(=O)Nc1ccc(NC(=O)CC2SC(=O)N(CC(=O)c3ccccc3)C2=O)cc1 (stereo unspecified) | -11% | 6% | 13% | 15% | 6% | 10µM*
Cc1ccc(F)cc1NC(=O)CCNC(=O)c1ccc([N+](=O)[O-])cc1 | 3% | -12% | 4% | 15% | 20% | 16%
CCn1c(=O)n(CC)c2cc(N3CCCC3)c(NC(=O)c3ccccc3C)cc21 | -4% | . | . | ? | ? | 9.3µM*
O=C(CCn1cccc1)Nc1cccc(F)c1 | 6% | -16% | -6% | 13% | 13% | 12µM*
CC(C)(C)c1ccc(C(=O)Nc2ccc(CN3CCS(=O)(=O)CC3)cc2)cc1 | -1% | -25% | -22% | 5.6µM* | -17% | ?
CCOc1cccc(CN2CCC(n3nccc3NC(=O)C3CCCC3)CC2)c1 | 1% | -2% | -12% | -18% | -18% | 54%
O=[N+]([O-])c1cc([As](=O)(O)c2ccc(O)c([N+](=O)[O-])c2)ccc1O | 2% | 4% | -7% | 17% | 4.7µM* | 2.9µM*
O=C(COC(=O)c1ccc(F)c(S(=O)(=O)N2CCCCC2)c1)NCc1ccc(F)cc1 | . | i | -17% | -4% | -5% | 5%

High-throughput results: PubChem BioAssay, National Center for Advancing Translational Sciences (NCATS)
